# SMN2 splice enh: qHTS Assay for Enhancers of SMN2 Splice Variant Expression; AID 1458, 2008; HEK293 SMN2-luciferase splicing reporter, luminescence, 30-36 h; 210,000 compounds, 2.8% hits; Potency, µM (doses to about 46.1 µM), actives largely listed as activators; further: nearly all actives have a fitted effect of over 55% in size
#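 HEK293 cells carry an SMN2 […]–luciferase reporter in which exon 7 inclusion puts luciferase in frame. Cells were plated 10-12 h before compound addition, then incubated 30-36 h at 37C. ONE-Glo luminescence was read; sodium butyrate at 4.5 mM final served as control.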
# Rab9 promoter act: qHTS Assay for Rab9 Promoter Activators; 320,000 compounds, 2.8% hits; Potency, µM (top dose mostly 9.22 µM), usual class: activators; Huh7 Rab9 promoter-luciferase reporter, luminescence, 24 h; further: nearly all actives have a fitted effect of over 60% in size
#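 Steps: seed 1500 Huh7 Rab9-luc cells per well, rest 2 h at 37 °C; add compound in DMSO; incubate 24 h; add luciferase reagent, 10 min ambient; read luminescence.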
# NPC1 promoter act: qHTS Assay for NPC1 Promoter Activators | Huh7 NPC1 promoter luciferase reporter, 24 h | Potency, µM (top dose mostly 9.22 µM), usual class: activators | 320,000 compounds, 2.4% hits | AID 485313, 2010; further: nearly all actives have a fitted effect of over 60% in size
#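 In 1536-well qHTS, Huh7 cells harboring an NPC1 promoter–luciferase construct received compound for 24 h; activation was quantified by luminescence following luciferase reagent addition.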
# FLuc counter: qHTS profiling assay for firefly luciferase inhibitor/activator using purifed enzyme and Km concentrations of substrates (counterscreen for miR-21 project); Luciferin 4-monooxygenase (Photinus pyralis), P08659; purified FLuc, Km substrates, luminescence inhibition; Potency, µM (titrated, usually from 57.5 µM), usual class: inhibitors; 360,000 compounds, 6.9% hits; further: nearly all actives have a fitted effect of over 55% in size
# Target sequence (P08659 whole entry, looked up): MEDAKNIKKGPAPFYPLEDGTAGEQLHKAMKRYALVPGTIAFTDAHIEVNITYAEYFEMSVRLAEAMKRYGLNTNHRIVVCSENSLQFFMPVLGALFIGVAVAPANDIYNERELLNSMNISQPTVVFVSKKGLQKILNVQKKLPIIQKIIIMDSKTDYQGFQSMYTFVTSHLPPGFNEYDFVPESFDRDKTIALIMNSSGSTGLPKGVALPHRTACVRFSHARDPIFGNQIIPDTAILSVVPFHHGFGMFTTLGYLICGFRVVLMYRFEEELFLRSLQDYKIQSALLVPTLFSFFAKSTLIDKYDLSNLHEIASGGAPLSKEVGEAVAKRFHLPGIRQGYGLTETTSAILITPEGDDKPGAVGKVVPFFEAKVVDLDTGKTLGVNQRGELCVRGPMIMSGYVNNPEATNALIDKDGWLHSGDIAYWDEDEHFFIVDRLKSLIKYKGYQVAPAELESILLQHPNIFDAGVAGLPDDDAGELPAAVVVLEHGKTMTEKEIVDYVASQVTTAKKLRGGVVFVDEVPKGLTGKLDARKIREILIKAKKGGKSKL
#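 Purified P. pyralis luciferase (10nM final) with 10uM D-luciferin and 10uM ATP (Km levels) in 50mM Tris acetate pH 7.5, 10mM Mg acetate, 0.01% Tween-20, 0.05% BSA; qHTS 6-point titration, ~60 µM downward; luminescence read.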
# ELG1 genotoxic: qHTS screen for small molecules that induce genotoxicity in human embryonic kidney (HEK293T) cells expressing luciferase-tagged ELG1; AID 504466, 2011; 330,000 compounds, 1.3% hits; Potency, µM (series often up to 46 µM), most hits filed as activators; HEK293T ELG1-luciferase reporter, luminescence, 16 h; further: nearly all actives have a fitted effect of over 60% in size
#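 DMSO vehicle served as control against compound-treated ELG1-luciferase HEK293T cells; exposure lasted 16 hr at 37 °C and 5% CO2, followed by ONE-Glo luminescence detection after 30 min.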
# Numbers stand for hits; - = inactive; ? = inconclusive; . = no result shown; [ ] = another dose, or the depositor's remark. A selection: hits, their analogues and other compounds. The true share with any hit is near 7.5%. The call rests on the fitted dose curve; in most records, active means well fitted curve in the direction sought with a large enough effect; inconclusive means small, poorly fitted or top-dose-only effect, or another doubt; inactive means no such curve, though single readings can be large; an effect the other way counts as inactive or inconclusive.
SMILES,SMN2 splice enh,Rab9 promoter act,NPC1 promoter act,FLuc counter,ELG1 genotoxic
CC(=O)Nc1cccc(N=NN2CCCCC2)c1,-,-,-,17µM,-
CCN1CCN(S(=O)(=O)c2ccc(Cl)c(C(=O)NCCOc3ccc(C)cc3)c2)CC1,.,-,-,-,-
COc1ccc(C(=O)CNc2cccc(F)c2)cc1,.,-[1.84 µM],?,10.7µM,?
CCOC(=O)c1sc(NC(=O)c2cccnc2)c(C#N)c1C,-,-,-,12µM,-
COc1cccc(-c2ccc(-c3noc(-c4cccs4)n3)c(OC)n2)c1,.,-,-,11µM,?
CC1CCC(NC(=O)c2cc3ccccc3cc2O)CC1 (configuration not stated),.,2.2µM,?,5.4µM,-
O=C(N/N=C/c1ccc(F)cc1)c1cc(-c2ccco2)nc2ccccc12,-,-,-,3µM,-
Cc1ccc(CN2CCN(Cc3cccc4c3OCO4)CC2CCO)cc1 (configuration not stated),.,-,-,-,-
Cc1ccc(/C=C/C(=O)Nc2cc(S(N)(=O)=O)ccc2O)cc1,-,-,-,15µM,-
COC(=O)/C=C/c1ccc2c(c1)OCO2,-,-,-,?,-
C=C(C)CNC(=S)N1CCN(C(c2ccccc2)c2ccccc2)CC1,-,-,-,-,-
CC(=O)c1nnn(-c2ccc(F)cc2F)c1C,.,-,-,-,-
CC1=C(C(=O)Nc2ccccc2)C(c2ccccc2C)n2nc(SCC(=O)c3ccc(C)cc3)nc2N1 (configuration not stated),.,.,.,-,.
Cn1c(C(=O)NCCc2c[nH]c3ccccc23)cc2sccc21,-,?,?,12µM,15µM
O=C(Nc1cccc(S(=O)(=O)NC2=NCCC2)c1)c1ccccc1,.,.,.,.,-
CCOC(=O)N1CCc2c(sc(NCc3ccc(OC)c(OC)c3OC)c2C(=O)Nc2ccc(OC)cc2OC)C1,.,.,.,15.1µM,.
CC(C)(C)c1ccc(C(=O)NC(Cc2c[nH]c3ccccc23)C(=O)OCC(=O)c2ccc(Cl)cc2)cc1 (configuration not stated),.,.,.,-,.
O=C(O)c1ccc2c(c1)SC1=NS(=O)(=O)CCN12,.,-,-,-,-
O=C(Nc1ccc(Br)cc1F)c1ccc2c(c1)OCCO2,.,0.13µM,0.28µM,0.54µM,?
C/C(=C\C(=O)c1ccccc1)Nc1ccc(Br)c(Cl)c1,-,?,-,21µM,-
COc1ccc(O)c(/C=N/NC(=O)c2cccc(N3CCCC3=O)c2)c1,.,-,-,10.7µM,-
CC(OC(=O)CCCN=C1NS(=O)(=O)c2ccccc21)C(=O)Nc1ccc(F)c(F)c1F (configuration not stated),.,-,-,-,-
O=C(c1c(Cl)nc2sccn12)N(C(=O)c1c(Cl)nc2sccn12)c1ccc(Cl)cn1,12.6µM,-,-,-,3.66µM
CCN(CC)S(=O)(=O)c1cc(C(=O)OCC(=O)NC(=O)c2cccn2C)ccc1C,-,-,-,-,-
Cc1nnc(NC(=O)c2ccc(Br)cc2)s1,?,3.2µM,?,2.7µM,?
SMILES,SMN2 splice enh,Rab9 promoter act,NPC1 promoter act,FLuc counter,ELG1 genotoxic
N#Cc1c(NC(=S)NC(=O)c2ccccc2)sc2c1CCCC2,-,?,-,?,-
CC(C)Oc1ccc(C(=O)N2CCC(c3nc4ccccc4o3)CC2)cc1,.,.,.,-,.
COCCn1c(C)cc(C(=O)CSc2nc(C)c(C)c(C)n2)c1C,-,-,-,-,-
O=C(NCCc1ccc(F)cc1)c1ccc2c(=O)n3c(nc2c1)CCC3,.,3.55µM,-,?,-
COC(=O)CNC(=O)COC(=O)/C=C/c1ccc2ccccc2n1,-,-,-,?,-
O=C(Nc1nccs1)c1sc2cc(Cl)ccc2c1Cl,?,3.98µM,3.55µM,2.69µM,-
COc1ccc2cc(-c3ccccc3)c(=O)oc2c1,.,0.71µM,1.3µM,2.4µM,2.6µM
O=C(C#Cc1ccccc1)c1cccc([N+](=O)[O-])c1,-,-,-,11µM,-
Cc1cccc(C(=O)Nc2sc3c(c2C#N)CCCCC3)c1,2µM,1.26µM,0.501µM,0.953µM,?
FC(F)(F)c1nc2cc3nc4ccccc4[nH]c3cc2n1,.,?,?,23.9µM,-
Cc1cccc(-n2ncc3c(NCc4ccco4)ncnc32)c1,16µM,?,-,12µM,?
Cc1c(C(=O)NCCCN2CCOCC2)oc2ccc(S(=O)(=O)N3CCOCC3)cc12,-,-,-,-,-
COc1ccc(NS(=O)(=O)c2ccc(S(=O)(=O)N(C)C)cc2)cc1S(N)(=O)=O,-,-,-,-,-
CCOC(=O)CSc1nc2cc3c(cc2cc1C#N)OCO3,13µM,-,?,-,23µM
Cc1ccc2[nH]cc(CCNC(=O)c3ccc4c(c3)OCO4)c2c1,.,-,-,?,-
Cc1ccc2c(Cn3cc(C(F)(F)F)cc(Cl)c3=O)cc(=O)oc2c1,-,-,-,-,-
O=C(O)CSCC(=O)Nc1ccc(-c2nc3ccccc3s2)cc1,.,?,-,3µM,?
CCn1cc(CN2CCCC(C(=O)Nc3ccc(-c4nc5ccccc5[nH]4)cc3)C2)c(C)n1 (configuration not stated),.,-,-,?,-
O=C(NCc1ccccc1)c1cccc(COc2ccccc2Cl)c1,13µM,1.8µM,1.8µM,15µM,?
CCOc1ccc(-c2cc(NC(=O)Nc3ccccc3C(F)(F)F)c(C(=O)OC)s2)cc1,-,.,.,-,.
Oc1c(CN2CCN(c3ccccn3)CC2)cc(Cl)c2cccnc12,-,-,-,-,7.3µM
O=C(Nc1ccc(Br)cc1)N1CCCCC1,?,?,?,15µM,-
COc1ccc(/C=N/c2nc3ccccc3n2C)cc1OC,-,-,-,0.76µM,-
COc1ccc(C(=O)Nc2ccc3oc(-c4ccc5ccccc5c4)nc3c2)cc1Br,-,.,.,?,.
Cc1cs/c(=N\N=C\c2cccc([N+](=O)[O-])c2)n1Cc1ccco1,-,-,-,-,-
SMILES,SMN2 splice enh,Rab9 promoter act,NPC1 promoter act,FLuc counter,ELG1 genotoxic
Cc1ccc(C(=O)O)cc1NC(=O)c1nsc2ccccc12,-,.,.,?,.
Cn1c(NCc2ccco2)nc2c1c(=O)n(Cc1ccc(Br)cc1)c(=O)n2C,-,-,-,-,-
CCN1CCN(C(=O)CN(c2ccc(F)cc2)S(=O)(=O)c2ccc(OC)c(OC)c2)CC1,.,-,-,-,-
O=C(COc1ccccc1)Nc1ccncc1,.,-,-,-,-
CCc1c(C(=O)N/N=C/c2ccsc2)csc1C,-,-,-,?,-
Cc1ccccc1C(=O)N=c1sccn1C,-,-,-,-,-
